Assay [1] in a line: inhibitors of TNFa-induced NFkB p65 translocation, primary screen, imaging, HUVEC, MLSMR starter and 10KST1 sets (AID 438;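 active = inhibition above 20% together with a positive visual image hit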;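 note: compound added about 3h40 before a 20 min TNFalpha stimulation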;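 for inhibition: signal is the nuclear over cytoplasmic p65 intensity ratio per well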). The note with it: HUVEC TNFa-induced p65 nuclear translocation; cell count: measured here: nuclei count (cytotoxicity indicator), at 2.08 µM; inhibition: at 2 µM, stronger effect = higher value, 0% TNFa-plus-vehicle, 100% no-TNFa wells.
Assay [2] is described as follows: reduction of polyQ htt aggregates in cells – imaging, exon1htt(103Q)mCFP cells, high-content imaging, primary screen (AID 483;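 active = visual image review flags a hit and inhibition of aggregation exceeds 20%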;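 note: compound exposure lasted 3 days before fixation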;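 for nuclei count: percent of the per-plate median nuclei count of sample wells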). The note with it: exon1htt(103Q)mCFP cell line, aggregate imaging, at 2 µM; inhibition of aggregation: stronger effect = higher value; nuclei count: measured here: cell count, toxicity.
Assay [3] can be described thus: endothelial E-selectin expression blockers – imaging, HUVEC, immunofluorescence, MLSMR starter and 10KST1 sets, primary screen (AID 487;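 active = visually confirmed hit in the image check and inhibition above 20%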;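 for inhibition: signal is fraction of cell area covered by stained E-selectin grains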;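 for nuclei count: 100% = median nuclei count of all wells on the same plate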). The note with it: HUVEC TNFalpha-induced E-selectin immunofluorescence imaging, at 2 µM; inhibition: stronger effect = higher value; nuclei count: measured here: cell number, toxicity.
Assay [4] deals with Voltage-gated potassium channel subunit beta-2 (Rattus norvegicus) (UniProt P62483). The assay is described as follows: inhibitors of rat Kvbeta2 reductase activity – biochemical, NADPH fluorescence, primary screen (AID 622;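 active = fluorescence slope higher than the sample average by over 3 SD, cut at about -0.22 in these data, passing the limit was not always enough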;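 note: slope of raw intensity against log time taken from 70 to 1610 s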). The note with it: recombinant KvBeta, 4-cyanobenzaldehyde reduction, at 10 µM, stronger effect = higher value.
Sequence of Voltage-gated potassium channel subunit beta-2 (Rattus norvegicus) (P62483 whole entry, looked up): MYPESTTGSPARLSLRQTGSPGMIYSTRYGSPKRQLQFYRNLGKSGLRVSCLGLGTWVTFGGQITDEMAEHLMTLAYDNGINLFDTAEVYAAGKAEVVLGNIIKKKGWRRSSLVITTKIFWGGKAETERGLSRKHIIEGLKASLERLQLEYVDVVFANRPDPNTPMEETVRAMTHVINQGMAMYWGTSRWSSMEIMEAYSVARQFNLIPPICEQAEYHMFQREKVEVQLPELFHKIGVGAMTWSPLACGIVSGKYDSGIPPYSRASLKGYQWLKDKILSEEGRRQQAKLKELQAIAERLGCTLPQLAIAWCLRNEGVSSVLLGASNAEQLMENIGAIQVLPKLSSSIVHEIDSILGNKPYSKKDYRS
The target is the same in assay [5]. The assay is described as follows: enhancers of rat Kvbeta2 NADPH turnover – biochemical, NADPH fluorescence, primary screen (AID 623).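 Note: fluorescence intensity change per second fitted from 20 to 320 s.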 The note with it: Recombinant KvBeta, NADPH fluorescence decrease slope, 10 min; at 10 µM; stronger effect = lower value.
For assay [6], the target named is Alpha-2C adrenergic receptor (Homo sapiens) (UniProt P18825). Description: compounds altering alpha2C-coupled GIRK flux – cell-based, HEK293 alpha2C/GIRK1/2, thallium flux, primary screen (AID 624;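 active = fluorescence slope after compound addition differing from the mean of all screened samples at 99.7% confidence, in either direction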;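 note: slope of fluorescence ratio to pre-addition baseline per second over 15 to 24 s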). The note with it: thallium flux BTC fluorescence, at 10 µM, actives lie on both sides.
Sequence of Alpha-2C adrenergic receptor (Homo sapiens) (P18825 whole entry, looked up): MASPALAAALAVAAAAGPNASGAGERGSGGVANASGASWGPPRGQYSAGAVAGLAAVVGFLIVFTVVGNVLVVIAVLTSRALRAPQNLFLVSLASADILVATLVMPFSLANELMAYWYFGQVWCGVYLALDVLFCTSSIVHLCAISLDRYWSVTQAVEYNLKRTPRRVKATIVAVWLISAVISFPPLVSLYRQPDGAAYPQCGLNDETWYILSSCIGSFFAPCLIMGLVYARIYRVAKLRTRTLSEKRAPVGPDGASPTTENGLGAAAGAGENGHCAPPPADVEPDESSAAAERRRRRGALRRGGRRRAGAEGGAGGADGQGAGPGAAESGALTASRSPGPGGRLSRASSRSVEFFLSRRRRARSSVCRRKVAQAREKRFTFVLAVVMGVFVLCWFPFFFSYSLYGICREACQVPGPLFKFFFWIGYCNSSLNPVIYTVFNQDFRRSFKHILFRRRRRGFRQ
Assay [7] in a line: blockers of RIG-like receptor reporter activation – cell-based, Sendai virus stimulus, luciferase, 10K MLSCN set, TLR/RLR signaling modifier project, primary screen (AID 602276;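 active = inhibition at or above 50% at 10 µM; inactive = inhibition below 50%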;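 note: firefly luciferase from ISG56 promoter only with Renilla not read in this screen; 0% = Sendai virus plus DMSO and 100% = medium plus DMSO without virus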). The note with it: HEK293 RL24 IRF3 luciferase reporter, at 10 µM, stronger effect = higher value. (In general: A reporter such as luciferase makes a cellular process visible.)
The nature of assay [8]: TLR3 IRF3 reporter activation blockers – cell-based, poly I:C stimulus, luciferase, 10K MLSCN set, primary screen (AID 602277;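 active = inhibition of the reporter signal at or above 50%; inactive = inhibition below 50%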). The note with it: HEK293-TLR3 RL24 IRF3 luciferase reporter, at 10 µM, stronger effect = higher value.

The source made the active and inactive calls.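 Rule for the calls, unless noted: active = NADPH fluorescence slope more negative than the mean of all samples by about 3 SD, 99.7% confidence; inactive = the rest.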

`Cc1cc(C)c(S(=O)(=O)Nc2cccnc2)c(C)c1`: the cell count in assay [1] was determined as 610. The inhibition was -4.7% (inactive) in assay [1], -20.4% (inactive) in assay [3], 17.2% (inactive) in assay [7] and 15.7% (inactive) in assay [8]. Also, in assay [2], the inhibition of aggregation was -11.3% (inactive). Moreover, the nuclei count in assay [2] worked out at 119%; in assay [3], 113%. Further, the fluorescence slope in assay [4] was -0.614 (inactive). For the same compound, the NADPH fluorescence slope in assay [5] was -5.3e-05 (inactive). For the same compound, the slope in assay [6] was 0.00327 (inactive).

As for `Cc1nc2ccccc2c2oc(C(=O)NCCN3CCCCC3C)cc12` (centres undefined), the cell count in assay [1] came out at 558. The inhibition in assay [1] is 5.4% (inactive); in assay [3], -1.3% (inactive); in assay [7], 7.56% (inactive); in assay [8] it was 66.5% (active). Further, the inhibition of aggregation in assay [2] is 15.4% (inactive). The nuclei count in assay [2] came out at 87.5%; in assay [3], 120%. Besides, the fluorescence slope in assay [4] is -0.614 (inactive). Moreover, in assay [5], the NADPH fluorescence slope was -3.9e-05 (inactive). Besides, in assay [6], the slope was 0.00617 (inactive).

Regarding `CCCN(CCC)CCNC(=O)c1cc2c(=O)n(C)c3ccccc3c2n1C`, the cell count in assay [1] was found to be 627. For the same compound, the inhibition is 0% (inactive) in assay [1], -57.7% (inactive) in assay [3], 27.9% (inactive) in assay [7] and 68.2% (active) in assay [8]. Moreover, the inhibition of aggregation in assay [2] is -18.3% (inactive). For the same compound, the figures for the nuclei count in assay [2] and in assay [3] were 109% and 112%, respectively. The fluorescence slope in assay [4] is -0.456 (inactive). Further, the NADPH fluorescence slope in assay [5] is -7.5e-05 (inactive). The slope in assay [6] was 0.00528 (inactive).

With `CCOC(=O)c1oc2cccc(OC(C)=O)c2c1C`, the cell count in assay [1] was determined as 306. The inhibition was 8.1% (inactive) in assay [1], 24.5% (inactive) in assay [3], -33.6% (inactive) in assay [7] and -89.8% (inactive) in assay [8]. Besides, the inhibition of aggregation in assay [2] was 11.2% (inactive). Further, the nuclei count is 97.4% in assay [2] and 85.9% in assay [3]. The fluorescence slope in assay [4] was -0.607 (inactive). Besides, in assay [5], the NADPH fluorescence slope was -4.6e-05 (inactive). In addition, in assay [6], the slope is 0.00384 (inactive).

Turning to `O=C(c1cnccn1)N(c1ccccc1)C1(C(=O)NC2CCCC2)CCCCC1`, in assay [1], the cell count was 630. The inhibition was -15.7% (inactive) in assay [1], -31.9% (inactive) in assay [3], 6.65% (inactive) in assay [7] and 16.5% (inactive) in assay [8]. Besides, the inhibition of aggregation in assay [2] is 4.8% (inactive). Also, the nuclei count was 96.4% in assay [2] and 116% in assay [3]. The fluorescence slope in assay [4] is -0.518 (inactive). Further, the NADPH fluorescence slope in assay [5] was -5.8e-05 (inactive). Moreover, in assay [6], the slope is 0.00495 (inactive).

`N#C/C(=C(/O)CN1CCOCC1)c1nc2ccccc2s1`: the cell count in assay [1] came to 794. The inhibition in assay [1] was 2.1% (inactive); in assay [3] it was -126% (inactive); in assay [7] it was -15.8% (inactive); in assay [8] it was -1.7% (inactive). The inhibition of aggregation in assay [2] was -5.9% (inactive). Moreover, the nuclei count in assay [2] was determined as 104%; in assay [3] it was 129%. Besides, in assay [4], the fluorescence slope is -0.452 (inactive). Also, the NADPH fluorescence slope in assay [5] was 4.4e-05 (inactive). Also, the slope in assay [6] was 0.00349 (inactive).

For `Clc1cc2c(c(Cn3cnc4ccccc43)c1)OCOC2`, the cell count in assay [1] is 566. Also, the inhibition was 7.5% (inactive) in assay [1], 4.1% (inactive) in assay [3], 7.15% (inactive) in assay [7] and -9.55% (inactive) in assay [8]. Moreover, the inhibition of aggregation in assay [2] is 11.8% (inactive). The nuclei count worked out at 77.2% in assay [2] and 89.8% in assay [3]. Moreover, the fluorescence slope in assay [4] was -0.595 (inactive). Further, the NADPH fluorescence slope in assay [5] is -3e-05 (inactive). Also, the slope in assay [6] was 0.00307 (inactive).

As for `CCOC(=O)c1cc(-c2ccc(N)cc2)sc1N`, the cell count in assay [1] is 588. The inhibition in assay [1] was 14.8% (inactive); in assay [3] it was 26.4% (inactive); in assay [7], -50.5% (inactive); in assay [8] it was -117% (inactive). Besides, the inhibition of aggregation in assay [2] was 24% (inactive). For the same compound, the nuclei count is 90.5% in assay [2] and 100% in assay [3]. Further, in assay [4], the fluorescence slope is -0.433 (inactive). For the same compound, in assay [5], the NADPH fluorescence slope was -7.7e-05 (inactive). Further, the slope in assay [6] is 0.00189 (inactive).

As to `O=C(Sc1nnnn1C1CCCCC1)c1cccs1`, the cell count in assay [1] worked out at 242. In addition, the inhibition is 13.8% (inactive) in assay [1], -291% (inactive) in assay [3], 15.9% (inactive) in assay [7] and 13.5% (inactive) in assay [8]. Further, the inhibition of aggregation in assay [2] is 7.4% (inactive). Besides, the results for the nuclei count in assay [2] and in assay [3] were 91.3% and 129%, respectively. For the same compound, the fluorescence slope in assay [4] is -0.317 (inactive). In addition, in assay [5], the NADPH fluorescence slope was 1.5e-05 (inactive). In assay [6], the slope was 0.00618 (inactive).

The inhibition is the change of the read-out against control, counted positive when it falls.

For the origin of these results see PubChem BioAssay.
